HP1b binding inh = HP1-beta chromodomain-methylated histone interaction inhibition. Potency, µM (doses to about 114 µM), most hits filed as inhibitors. 0.56% of 390,000 active. AlphaScreen HP1-beta / biotin-H3K9me3 peptide binding. P83916; note: nearly all actives have a fitted effect of over 70% in size
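AlphaScreen: HP1-beta (50 nM) preformed 30 min with biotin-H3(1-18)K9me3 peptide (50 nM) in PBS pH 7.4, 0.01% Tween-20. Compound added for 30 min at RT, then streptavidin donor/nickel chelate acceptor beads (10 ug/mL) for 30 min.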
PLK1 PBD inh = inhibitors of human PLK1 polo-box domain binding; Plk1 PBD binding of FITC phosphopeptide, fluorescence polarization; AID 720504; Potency, µM, most hits filed as inhibitors; 2.8% of 360,000 active; note: series mostly up to about 57 µM; nearly all actives have a fitted effect of over 65% in size
Target sequence (P53350 whole entry, looked up, the tested form may be a part): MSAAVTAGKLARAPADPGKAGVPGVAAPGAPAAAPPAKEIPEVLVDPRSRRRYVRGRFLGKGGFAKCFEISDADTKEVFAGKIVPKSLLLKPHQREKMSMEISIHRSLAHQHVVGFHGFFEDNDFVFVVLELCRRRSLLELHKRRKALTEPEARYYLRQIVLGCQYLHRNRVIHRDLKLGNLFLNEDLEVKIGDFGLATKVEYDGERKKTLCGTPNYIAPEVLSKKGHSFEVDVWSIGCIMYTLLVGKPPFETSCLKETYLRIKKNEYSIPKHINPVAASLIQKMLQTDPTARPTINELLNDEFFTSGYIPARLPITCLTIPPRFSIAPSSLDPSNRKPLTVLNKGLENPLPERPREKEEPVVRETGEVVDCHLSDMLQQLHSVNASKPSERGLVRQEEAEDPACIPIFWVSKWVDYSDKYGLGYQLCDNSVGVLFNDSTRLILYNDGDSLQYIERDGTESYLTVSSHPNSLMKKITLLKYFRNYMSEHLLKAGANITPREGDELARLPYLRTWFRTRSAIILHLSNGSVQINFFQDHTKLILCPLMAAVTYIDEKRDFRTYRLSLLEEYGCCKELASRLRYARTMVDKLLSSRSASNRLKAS
JMJD2A Tudor inh = inhibitors of human JMJD2A Tudor domain. Potency, µM (highest dose often 114 µM), most hits filed as inhibitors. AlphaScreen JMJD2A-Tudor / H3K4me3 peptide binding. 4.4% of 390,000 active. O75164; note: nearly all actives have a fitted effect of over 50% in size
BAZ2B block = BAZ2B (human) inhibition; Q9UIF8; AlphaScreen BAZ2B-H3K14Ac peptide displacement; Potency, µM (doses to about 114 µM), actives largely listed as inhibitors; 4.4% of 360,000 active; note: nearly all actives have a fitted effect of over 60% in size
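Inhibition is scored as reduced AlphaScreen emission. The BAZ2B/b-H3(5-23)K14Ac complex (50 nM each) in PBS pH 7.4, 0.01% Tween-20 meets compound (up to 110 uM) for 30 min at RT before bead addition.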
Sfp PPTase inh = blocks B. subtilis Sfp PPTase activity | Q9F4F7 | Biochemical Sfp PPTase activity, qHTS | Potency, µM, hits mostly inhibitors | 3.5% of 310,000 active | AID 1490;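 note: the enzyme is Sfp with the accession as filed and its product quenches rhodamine fluorescence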
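Reaction rates are the 30-min fluorescence difference (ex 525, em 598 nm) in wells containing 15 nM Sfp, 5 uM rhodamine-CoA and 12.5 uM BHQ-2-YbbR at pH 7.6 with 10 mM MgCl2.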
G9a block = G9a (human) methyltransferase inhibition; Potency, µM (top dose mostly 102 µM), usual class: inhibitors; AID 504332; 8.8% of 350,000 active; Q96KQ7; G9a H3K9 monomethylation, AlphaScreen, 2 h; note: nearly all actives have a fitted effect of over 75% in size
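AlphaScreen detection with an anti-monomethyl H3K9 antibody quantified product after a 2 h room-temperature reaction containing 500 nM biotinylated H3K9 peptide, 20 µM SAM and 20 nM enzyme, which had been preincubated 15 min with compound.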
A number is an active result; i = inactive; ? = inconclusive; nt = not tested or not shown; [ ] = remark or other dose. This is a sample that favours compounds with a hit; in the whole collection about 12% have one here. Calls come from the whole dose curve; as a rule, active = well fitted curve in the direction sought with a large enough effect; inconclusive = small, poorly fitted or top-dose-only effect, or another doubt; inactive = no such curve, though single readings can be large; an effect the other way counts as inactive or inconclusive.

SMILES | HP1b binding inh | PLK1 PBD inh | JMJD2A Tudor inh | BAZ2B block | Sfp PPTase inh | G9a block
CN(C)c1ccc(N=Nc2ccccc2C(=O)OCC(=O)N(C)c2ccccc2)cc1 | ? | i | 12.6µM | 10µM | ? | 8.91µM
CC(=O)Nc1ccc(NC2=C(Cl)C(=O)c3ccccc3C2=O)cc1 | i | i | i | i | i | i
c1cnc2ccc3ncccc3c2c1 | i | i | i[11.4 µM] | i | i | ?
COc1ccc(/C=N/NC(=O)c2ccccc2Cl)cc1CSc1nc2ccccc2s1 | i | i | i | i | i | i[12.7 µM]
S=c1[nH]ncn1/N=C/c1ccco1 | nt | i | nt | nt | nt | nt
O=C(Cc1cccs1)Nc1nnc(CCc2ccccc2)s1 | i | i | ? | i | i | i[12.7 µM]
CCOC(=O)C1CCCN(c2nc3c(S(=O)(=O)c4ccc(CC)cc4)nnn3c3ccsc23)C1 (stereo unspecified) | i | nt | i | i | nt | i
COc1cccc(CNC(=O)CCNS(=O)(=O)c2ccc(Br)s2)c1 | i | 27µM | ? | i | i | i
COc1cc(Br)c(C(=O)c2nccc3cc(OC)c(OC)cc23)cc1OC | i | 6µM | 45µM | ? | i | i
NC(=O)C1(NC(=O)[C@@H]2CC3(CC(c4cccc(NC(=O)c5cc([N+](=O)[O-])cc([N+](=O)[O-])c5)c4)=NO3)CN2C(=O)c2ccccc2)CC1 (stereo partly specified) | i | ? | ? | i | 79µM | nt
Cc1cccc(C=Nc2ccc3c4c(cccc24)CC3)c1O | i | i | i | ? | i | ?
CCOc1ccccc1-n1c(SCC(=O)N2CCOCC2)nnc1-c1ccccn1 | i | i | i | i | i | i
Cc1ccc2c(=O)c3cccc(CC(=O)O)c3oc2c1C | nt | nt | nt | nt | i | nt
Cc1ccc(S(=O)(=O)N/N=C/c2ccc(O)cc2O)cc1[N+](=O)[O-] | i | ? | i | i | 50µM | 45µM
Cc1ccc(NC(=O)Cc2c(C(=O)O)n(C)c3ccccc23)cc1F | i | 24µM | 45µM | i | i | i
CN(C(=O)COC(=O)c1cc([N+](=O)[O-])ccc1Cl)c1ccccc1 | i | i | i | i | i | i
S=C(N/N=C/c1ccc(Br)cc1)N1CCCCC1 | i | i | ? | 7.9µM | i | i
CC1CCN(Cc2ccc(NC(=O)CC3Oc4ccccc4NC3=O)cc2)CC1 (stereo unspecified) | i | i | i | i | i | 50µM
CC(=O)Nc1ccc(NC(=O)N2CCOCC2)cc1 | nt | i | nt | nt | nt | nt
COc1cc2[nH]c(=O)n(CCCCCC(=O)N3CC=C(c4ccccc4)CC3)c(=O)c2cc1OC | i | i | ? | ? | i | i
CCCCCC(=O)Nc1ccccc1N1CCN(c2ccccc2)CC1 | i | i | i | i | i | i
O=C(Nc1cccc(F)c1)N1CC[C@@]2(CCCN(C(=O)c3csnn3)C2)C1 | nt | nt | nt | nt | i | i[12.7 µM]
O/N=C1\CCCc2c1nc(-c1ccccc1F)n2O | i | i | 31.6µM | 50.1µM | ? | 22.4µM
Cc1c(Br)c([N+](=O)[O-])nn1CCCC(=O)Nc1sc2c(c1C(N)=O)CCC(C)C2 (stereo unspecified) | i | i | i | i | i | i
COc1ccc(CN2CCC(C(=O)Nc3ccc(Oc4cccnc4)cc3)CC2)cc1 | i | i | i | i | i | 35µM
SMILES | HP1b binding inh | PLK1 PBD inh | JMJD2A Tudor inh | BAZ2B block | Sfp PPTase inh | G9a block
Cc1occc1-c1nnc(SCC(=O)N2CCCCC2)n1C | i | i | i | i | nt | i
CCOc1ccc(C(=O)Nc2cccc(NC(=O)c3ccc(C(C)(C)C)cc3)c2)cc1Br | i | nt | i | i | nt | i
COc1ccc(/C=C2\CCCc3c2nc2ccccc2c3C(=O)OCC(=O)c2c(N)n(C)c(=O)n(C)c2=O)cc1 | nt | nt | nt | i | i | i
CC(C)C(NC(=O)OCc1ccccc1)C(=O)N1CCOCCOCCOCC1 (stereo unspecified) | i | i | i | i | i | i
O=[N+]([O-])c1cc(C=Nc2ccc3ccccc3c2)ccc1Br | 50.1µM | i | 50.1µM | 28.2µM | i | 10µM
S=c1[nH]nc(COc2ccc(Cl)cc2)n1-c1ccc(Cl)cc1 | i | ? | ? | ? | i | i[0.501 µM]
COc1cc(/C=C2/C(=O)NN(c3ccc(Cl)cc3)C2=O)cc(Br)c1O | ? | ? | 39.8µM | 44.7µM | i | nt
CNC(=O)c1c(NC(=O)c2ccco2)sc2c1CCC2 | i | i | i | i | i | nt
Cc1nn(C)c(C)c1NC(=S)Nc1ccc(S(=O)(=O)Nc2ncccn2)cc1 | i | i | i | i | i | 71µM
COc1ccccc1OCC(=O)Nc1ncc(C)s1 | i | i | i | i | nt | i[12.7 µM]
Nc1ncc(-c2ccccc2)n1CC1CCCO1 (stereo unspecified) | i | ? | ? | 20µM | ? | i[0.501 µM]
C/C=C(\C)C(=O)N[C@@H](C)CN1C2=NC[C@H](C(C)C)N2C[C@H]1Cc1ccc(OC)cc1 | i | i | i | ? | 40µM | ?
O=C(O)C1Nc2c(C(F)(F)F)ccc(Cl)c2C2C=CCC12 (stereo unspecified) | i | 27µM | i | ? | ? | 10µM
O=C(NCc1ccccc1Cl)C1CCCN(c2ncnc3onc(-c4ccc(F)cc4)c23)C1 (stereo unspecified) | i | nt | i | i | nt | i
Cc1nnc(SCC(=O)NC(=O)NCc2ccco2)s1 | i | i | i | i | i | i
COc1ccc2[nH]c3c(N4CCN(Cc5ccc6c(c5)OCO6)CC4)ncnc3c2c1 | i | i | ? | 50µM | i | 50µM
C=C(C)CSc1nnc([C@@H]2CCCN2)o1 | i | i | 50µM | 50µM | ? | ?
CC(C)(C)n1cnc2cc(NC(=O)c3cccs3)ccc21 | i | i | i | i | i | 40µM
COCCN(C(=S)Nc1ccc(OC)cc1)C1CCN(C(C)C)CC1 | i | i | i | i | i | i
CC(=O)c1cccc(Oc2cc(NN3CCCCC3)c([N+](=O)[O-])cc2[N+](=O)[O-])c1 | i | i | ? | ? | i | 50µM
Cc1ncc(N=Nc2ccccc2Cl)c(-c2ccccc2)n1 | 16µM | i | 50µM | 11µM | i | ?
CCOc1ccc(S(=O)(=O)Nc2nc3ccc(OC)cc3s2)cc1 | i | i | i | i | i | ?
Cc1ccc(N(Cc2cc3ccc(C)cc3[nH]c2=O)S(=O)(=O)c2ccccc2)cc1 | i | i | i | i | i | i
O=C(Cn1sc2ccccc2c1=O)Nc1ccc(Cl)cc1 | nt | 5.3µM | nt | nt | nt | nt
COc1cccc2c1cc1c(=O)n(CC(=O)N3CCN(c4ccccc4F)CC3)nc(C)n12 | i | nt | i | i | nt | i
CN/C=C1\C(=O)C(C)(C)Oc2ccc3ccc(=O)oc3c21 | i | i | i | i | i | i
COc1ccc(-c2nc(CCl)cs2)cc1 | i | i | i | i | i | 25.1µM

Source: PubChem (National Center for Advancing Translational Sciences (NCATS))
